# Values joined by “and” are separate entries in the source; they are usually repeats but may differ in a detail not shown here. Equal entries are not always repeated. Over roughly 5,300 compounds, “PER2::LUC luminescence relative to vehicle control” has its median near 0.96; the highest 2% begin near 1.3. The full list was thinned out, with the highest values kept by preference.
# Tested on: mPer2Luc MEF
# Assay: PER2::LUC luminescence relative to vehicle control (fold of vehicle); higher = higher PER2::LUC reporter signal
# Settings: 10 µM
# In short: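 The reported values are PER2::LUC luminescence as fold of vehicle control in mouse embryonic fibroblasts carrying the mPer2Luc reporter. Cells were seeded at ~3000 per well in 384-well plates in DMEM with 10% FBS at 37 °C and 5% CO2, and compounds were added at 10 μM 48 h later. ONE-Glo luminescence was read 24 h and 30 h after treatment.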
Structure (SMILES),PER2::LUC luminescence (time after treatment 24 h),PER2::LUC luminescence (time after treatment 30 h)
O[C@H]1CCN2Cc3ccccc3N=C12,0.987,0.932
CCCCCCCCCCC1=C(C)C(=O)C(OC)=C(OC)C1=O,1.02,0.992
O=c1ncc(F)c[nH]1,0.979,0.911
O=C(CCc1ccc(O)cc1)c1c(O)cc(O)cc1OC1OC(CO)C(O)C(O)C1O (stereo not drawn),1.02,0.948
CCN(CC)CCOc1ccc(C(=C(Cl)c2ccccc2)c2ccccc2)cc1,0.934 and 0.704,1.73 and 0.773
Nc1ncnc2c1ncn2[C@@H]1O[C@H](COP(=O)(O)O)[C@@H](O)[C@H]1O,1.22 and 1.13,1.14 and 1.05
CCOC(=O)C1=C(C)NC(C)=C(C(=O)OC)C1c1cccc([N+](=O)[O-])c1 (stereo not drawn),1.06 and 0.626,1.37 and 0.715
CNC(=O)c1cc(Oc2ccc(NC(=O)Nc3ccc(Cl)c(C(F)(F)F)c3)c(F)c2)ccn1,0.831 and 0.772,0.697 and 0.731
COc1cc(-c2oc3cc(O)ccc3c(=O)c2O)ccc1O,1.13,1.2
CCCN(CCC)S(=O)(=O)c1ccc(C(=O)O)cc1,0.832,0.861
CC(Oc1ccccc1)C(=O)N[C@@H]1C(=O)N2[C@@H]1SC(C)(C)[C@@H]2C(=O)O (stereo partly drawn),1.02,0.902
CC1=C(/C=C/C(C)=C/C=C/C(C)=C\C(=O)O)C(C)(C)CCC1,1.75 and 1.62 and 1.8,1.89 and 1.79 and 1.52
OCC1OC(O)CC(O)C1O (stereo not drawn),1.15,0.973
CCCNC[C@]1(O)[C@H](C)O[C@@H](O[C@H]2[C@H](C)[C@@H](O[C@@H]3O[C@H](C)C[C@H](N(C)C)[C@H]3O)[C@](C)(O)C[C@@H](C)CN[C@H](C)[C@@H](O)[C@](C)(O)[C@@H](CC)OC(=O)[C@@H]2C)C[C@@]1(C)OC,1.05,0.881
CC1=C(/C=C/C(C)=C/C=C/C(C)=C/CO)C(C)(C)CCC1,1.35 and 1.26 and 1.07,1.26 and 1.06 and 1.11
COc1ccc(-c2cc(=O)c3c(O)cc(OC)cc3o2)cc1,1.29,1.46
CN1CCC[C@@H]1c1cccnc1.Cc1ccc(C(=O)O[C@H](C(=O)O)[C@@H](OC(=O)c2ccc(C)cc2)C(=O)O)cc1,0.873,0.978
O=C(O)c1cc(=O)c2ccccc2o1,0.998 and 1.05,0.946 and 1.14
O=C(NCCO)c1ccc2c(c1)nc(Nc1cccc(Cl)c1)c1ccncc12,1.03,0.995
CC(=O)Oc1ccc(O)cc1,0.907,1.01
COc1cc(N2CCOCC2)ccc1NC(=O)c1csc(-c2cccnc2)n1,0.906,1.02
Oc1ccccc1NCc1ccccn1,0.921,1.05
COc1cccc(-c2cc(=O)c3ccc(OC)cc3o2)c1,0.879,0.955

Structure (SMILES),PER2::LUC luminescence (time after treatment 24 h),PER2::LUC luminescence (time after treatment 30 h)
O=C1CN(/N=C/C=C/c2ccc([N+](=O)[O-])o2)C(=O)N1,1.04,1.01
CCCCc1ccc(NC(C)=O)c(C)c1,1.1,1.05
CCc1c(C(=O)NNC(=O)[C@H](O)c2cc(F)cc(F)c2)ccc(O)c1C,1,0.957
C[C@@H](NC(=O)c1cc(C(=O)N[C@@H](Cc2ccccc2)[C@H](O)CNC2CC2)cc(N(C)S(C)(=O)=O)c1)c1ccccc1,1.01,1.09
CC[C@H]1CN(c2nc(N)c(C(N)=O)nc2Cl)CCN1C1CCN(Cc2ccc(Cl)cc2)CC1,0.96,1.01
NC(=O)c1cccc(-c2cccc(OC(=O)NC3CCCCC3)c2)c1,1.27,1.36
COc1cc(O)c(C(=O)/C=C/c2ccc(OC)c(O)c2)c(OC)c1,1.08,1
O=C(NCCN1CCOCC1)c1ccc(Cl)cc1,1.09 and 1.08,0.965 and 1.2
CN1C(=O)N[C@H](Cc2c[nH]c3c(Cl)cccc23)C1=O,0.87,0.819
O=Nc1c(-c2c(O)[nH]c3cc(Br)ccc23)[nH]c2ccccc12,0.663,0.788
CC(=O)N[C@H]1[C@H]([C@H](O)[C@H](O)CO)OC(O)(C(=O)O)C[C@@H]1O (stereo partly drawn),1.03,0.921
COC(=O)C1=C(C)NC(C)=C(C(=O)OCCN(C)Cc2ccccc2)C1c1cccc([N+](=O)[O-])c1 (stereo not drawn),1.07,0.867
C#CCN(Cc1cc2c(=O)[nH]c(C)nc2cc1Br)c1ccc(C(=O)NCc2cccnc2)cc1,0.902,0.731
COc1ccc(C(OCCN2CCC[C@H](C(=O)O)C2)(c2ccc(OC)cc2)c2ccc(OC)cc2)cc1,0.855,1.04
CC1(C)CC(NC(=O)C(=O)Nc2ccc(Br)cc2)CC(C)(C)N1,0.875,0.928
CC1(C)O[C@@H]2C[C@H]3[C@@H]4CCC5=CC(=O)C=C[C@]5(C)[C@@]4(F)[C@@H](O)C[C@]3(C)[C@]2(C(=O)CO)O1,0.583,1.35
CCC(=O)OCC(=O)[C@@]1(OC(=O)CC)[C@@H](C)C[C@H]2[C@@H]3CCC4=CC(=O)C=C[C@]4(C)[C@@]3(F)[C@@H](O)C[C@@]21C,0.454 and 0.475,1.01 and 0.98
Cc1onc(-c2ccccc2)c1C(=O)N1CCN(c2ccc([N+](=O)[O-])cc2Cl)CC1,0.896,1.04
c1ccc(-c2ccc(C(c3ccccc3)n3ccnc3)cc2)cc1 (stereo not drawn),1.45,1.32
C=CC[C@@H]1[C@H](O)CC[C@@]2(C)[C@H]1CC[C@@H]1[C@@H]2CC[C@]2(C)[C@@H]([C@H](C)CCCC(C)C)CC[C@@H]12,0.994,0.987
C=C[C@@](C)(O)CC[C@H]1C(=C)CC[C@H]2C(C)(C)CCC[C@]12C,0.946,0.911
N=C(N/N=C/c1ccc(Cl)cc1)N/N=C/c1ccc(Cl)cc1,0.996,0.988
FC(F)(F)c1ccc(CNc2ccc(Cc3c[nH]c4ncc(Cl)cc34)cn2)cc1,0.83,0.83

Structure (SMILES),PER2::LUC luminescence (time after treatment 24 h),PER2::LUC luminescence (time after treatment 30 h)
COc1ccnc(C[S+]([O-])c2nc3cc(-n4cccc4)ccc3[nH]2)c1C (stereo not drawn),1.07,1.05
O=C1OC(C=Cc2ccccc2)=NC1=Cc1cccnc1,1.03,1.05
O=c1oc2cc(O)ccc2c2oc3cc(O)ccc3c12,1.06,1.13
COc1cc(OC)c2c(OC)c(-c3ccc4c(c3)OCO4)c(=O)oc2c1,1.02,1.21
N=C(N)c1ccc(N)cc1,0.971,1.01
O=C(/C=C/c1ccc(O)cc1)c1ccc(O)cc1O,1.24,1.41
O=C(Nc1ccccc1)Nc1ccccc1,1.57,1.44
CC(=O)Nc1ccc(NC(=S)NC(=O)c2ccc(C(C)(C)C)cc2)cc1,0.812,0.973
C[C@@H]1O[C@@H](OC[C@H]2O[C@@H](Oc3cc(O)c4c(=O)cc(-c5ccc(O)cc5)oc4c3)[C@H](O)[C@@H](O)[C@@H]2O)[C@H](O)[C@H](O)[C@H]1O,0.948,0.927
CC1=CC(=O)C(C(C)C)=C/C1=N/OC(=O)c1ccccc1C,1.11,0.994
COc1ccc(-c2cc(=O)c3c(OC(C)=O)cc(OC(C)=O)cc3o2)cc1,1.25,1.3
Nc1ccc(C(=O)O)cc1,0.924 and 0.9,0.926 and 0.943
CN1C(=O)C[C@H](C(=O)O)[C@H]1c1cccnc1,1.08,1.07
O=C(/C=C/c1ccccc1)c1ccc(O)cc1,1.33,1.48
COc1cccc(NCC(O)Cn2c3ccc(Br)cc3c3cc(Br)ccc32)c1 (stereo in doubt),0.88,0.955
COc1cc2nccc(Oc3ccc(NC(=O)Nc4ccc(F)cc4F)c(F)c3)c2cc1OC,0.785,0.689
C/C=C(/C)C(=O)O[C@H]1CC(C)=CC(=O)[C@@]2(C)CC[C@@](O)(C(C)C)[C@H]12,1.01,0.988
CC[C@H](C)[C@@H]([C@@H](CC(=O)N1CCC[C@H]1[C@H](OC)[C@@H](C)C(=O)N[C@@H](Cc1ccccc1)c1nccs1)OC)N(C)C(=O)[C@@H](NC(=O)[C@@H](NC)C(C)C)C(C)C,0.338,0.385
CC12CCC3c4ccc(O)cc4CCC3C1CCC2O (stereo not drawn),0.721,0.751
CC1(C)[C@@H](O)CC[C@]2(C)[C@H]3C(=O)C=C4[C@H]5C[C@@](C)(C(=O)O)CC[C@]5(C)CC[C@@]4(C)[C@]3(C)CC[C@@H]12,0.97,0.899
O=c1c(-c2ccc(O)cc2)coc2cc(O[C@@H]3O[C@H](CO)[C@@H](O)[C@H](O)[C@H]3O)cc(O)c12,1.3,1.32
O=C(/C=C/c1ccccc1)c1ccc(O)cc1O,1.21,1.43
CC(C)Cc1ccc([C@@H](C)C(=O)O)cc1,0.974,0.981

Structure (SMILES),PER2::LUC luminescence (time after treatment 24 h),PER2::LUC luminescence (time after treatment 30 h)
NCCc1c[nH]cn1,0.832 and 0.572,0.983 and 0.838
O=C(NCc1nc2ccccc2c(=O)n1-c1ccc(F)cc1)Nc1ccc(Cl)c(C(F)(F)F)c1,1,0.929
O=C1/C(=C/c2ccc(O)c(O)c2)Oc2c1ccc(O[C@@H]1O[C@H](CO)[C@@H](O)[C@H](O)[C@H]1O)c2O,0.983,0.93
CC(C(=O)O)c1ccc(-c2ccccc2)c(F)c1 (stereo not drawn),1.15,1.06
NC(=O)c1cccc(NC(=O)/C=C/c2c[nH]c3ccccc23)c1,1.08,1.06
FC(F)(F)c1cccc(-c2noc(-c3cc(-c4ccccc4)c(C(F)(F)F)s3)n2)c1,1.17,1.14
O=C([O-])CN1CCN(CC(=O)[O-])CCN([C@H](CO)[C@H](O)CO)CCN(CC(=O)[O-])CC1.[Gd+3] (racemic),1.03,1.04
COc1ccc2c(=O)c(OC)c(-c3ccccc3)oc2c1,0.767,0.809
COc1ccc(C(=O)c2ccccc2O)c(O)c1,1.02,1.04
COCCOC(=O)C1=C(C)NC(C)=C(C(=O)OC(C)C)C1c1cccc([N+](=O)[O-])c1 (stereo not drawn),1.13,1.17
O=c1cc(-c2ccccc2)oc2cccc(O)c12,1.25,1.42
COc1ccc(-c2cc(=O)c3ccccc3o2)cc1,1.72,1.29
O=C[C@H](O)[C@H]1OC(=O)[C@@H](O)[C@H]1O,1.14,0.922
CNC(=O)c1cc(Oc2ccc(NC(=O)Nc3ccc(Cl)c(C(F)(F)F)c3)cc2)ccn1,0.556 and 0.486,0.816 and 0.513
CCS(=O)(=O)N1CC(CC#N)(n2cc(-c3ncnc4[nH]ccc34)cn2)C1,1.09 and 0.875,1.24 and 1.03
C/C(O)=C(\C#N)C(=O)Nc1ccc(C(F)(F)F)cc1,1.32 and 1.08,1.56 and 1.07
O=C(O)CCC/C=C\C/C=C\C/C=C\C/C=C\CCCCCO,0.987,0.936
CC(C)c1ccc2oc3nc(N)c(C(=O)O)cc3c(=O)c2c1,1.07,1.49
CC(C)[C@H](CO)Nc1nc(Sc2cccc(N)c2)c2ncn(C(C)C)c2n1,0.582,0.686
N#Cc1cccc2sc(C(=O)N=C(N)N)cc12,1.02,1.08

# Source: the supplement of paper PMC9334596
